Results reported in PubChem BioAssay AID1053205 (Broad Institute, 2014).
Results with a measured potency or affinity are listed apart. Records with an inconclusive call do not appear. Active and inactive are the calls of the source.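 The calls were made as follows: active = compounds lowering the FRET ratio whose fitted half-maximal concentration is at most twice their top tested dose; inconclusive = flat partial drop between 30 and 70 percent, or bad fit; inactive = the rest.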

Target: Voltage-dependent L-type calcium channel subunit alpha-1D (Homo sapiens) (UniProt Q01668)
Assay: inhibitors of CaV1.3 ICDI-IQ binding, dose response, cell-based, HEK293, YFP-IQ/CFP-ICDI FRET, cherry-picks (AID 1053205);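 also: 0% = median of neutral control wells and -100% = median of positive control wells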
Conditions: HEK293 YFP-IQ/CFP-ICDI FRET ratio, 10 min; series mostly up to 35 µM

Voltage-dependent L-type calcium channel subunit alpha-1D (Homo sapiens), sequence (Q01668 whole entry, looked up): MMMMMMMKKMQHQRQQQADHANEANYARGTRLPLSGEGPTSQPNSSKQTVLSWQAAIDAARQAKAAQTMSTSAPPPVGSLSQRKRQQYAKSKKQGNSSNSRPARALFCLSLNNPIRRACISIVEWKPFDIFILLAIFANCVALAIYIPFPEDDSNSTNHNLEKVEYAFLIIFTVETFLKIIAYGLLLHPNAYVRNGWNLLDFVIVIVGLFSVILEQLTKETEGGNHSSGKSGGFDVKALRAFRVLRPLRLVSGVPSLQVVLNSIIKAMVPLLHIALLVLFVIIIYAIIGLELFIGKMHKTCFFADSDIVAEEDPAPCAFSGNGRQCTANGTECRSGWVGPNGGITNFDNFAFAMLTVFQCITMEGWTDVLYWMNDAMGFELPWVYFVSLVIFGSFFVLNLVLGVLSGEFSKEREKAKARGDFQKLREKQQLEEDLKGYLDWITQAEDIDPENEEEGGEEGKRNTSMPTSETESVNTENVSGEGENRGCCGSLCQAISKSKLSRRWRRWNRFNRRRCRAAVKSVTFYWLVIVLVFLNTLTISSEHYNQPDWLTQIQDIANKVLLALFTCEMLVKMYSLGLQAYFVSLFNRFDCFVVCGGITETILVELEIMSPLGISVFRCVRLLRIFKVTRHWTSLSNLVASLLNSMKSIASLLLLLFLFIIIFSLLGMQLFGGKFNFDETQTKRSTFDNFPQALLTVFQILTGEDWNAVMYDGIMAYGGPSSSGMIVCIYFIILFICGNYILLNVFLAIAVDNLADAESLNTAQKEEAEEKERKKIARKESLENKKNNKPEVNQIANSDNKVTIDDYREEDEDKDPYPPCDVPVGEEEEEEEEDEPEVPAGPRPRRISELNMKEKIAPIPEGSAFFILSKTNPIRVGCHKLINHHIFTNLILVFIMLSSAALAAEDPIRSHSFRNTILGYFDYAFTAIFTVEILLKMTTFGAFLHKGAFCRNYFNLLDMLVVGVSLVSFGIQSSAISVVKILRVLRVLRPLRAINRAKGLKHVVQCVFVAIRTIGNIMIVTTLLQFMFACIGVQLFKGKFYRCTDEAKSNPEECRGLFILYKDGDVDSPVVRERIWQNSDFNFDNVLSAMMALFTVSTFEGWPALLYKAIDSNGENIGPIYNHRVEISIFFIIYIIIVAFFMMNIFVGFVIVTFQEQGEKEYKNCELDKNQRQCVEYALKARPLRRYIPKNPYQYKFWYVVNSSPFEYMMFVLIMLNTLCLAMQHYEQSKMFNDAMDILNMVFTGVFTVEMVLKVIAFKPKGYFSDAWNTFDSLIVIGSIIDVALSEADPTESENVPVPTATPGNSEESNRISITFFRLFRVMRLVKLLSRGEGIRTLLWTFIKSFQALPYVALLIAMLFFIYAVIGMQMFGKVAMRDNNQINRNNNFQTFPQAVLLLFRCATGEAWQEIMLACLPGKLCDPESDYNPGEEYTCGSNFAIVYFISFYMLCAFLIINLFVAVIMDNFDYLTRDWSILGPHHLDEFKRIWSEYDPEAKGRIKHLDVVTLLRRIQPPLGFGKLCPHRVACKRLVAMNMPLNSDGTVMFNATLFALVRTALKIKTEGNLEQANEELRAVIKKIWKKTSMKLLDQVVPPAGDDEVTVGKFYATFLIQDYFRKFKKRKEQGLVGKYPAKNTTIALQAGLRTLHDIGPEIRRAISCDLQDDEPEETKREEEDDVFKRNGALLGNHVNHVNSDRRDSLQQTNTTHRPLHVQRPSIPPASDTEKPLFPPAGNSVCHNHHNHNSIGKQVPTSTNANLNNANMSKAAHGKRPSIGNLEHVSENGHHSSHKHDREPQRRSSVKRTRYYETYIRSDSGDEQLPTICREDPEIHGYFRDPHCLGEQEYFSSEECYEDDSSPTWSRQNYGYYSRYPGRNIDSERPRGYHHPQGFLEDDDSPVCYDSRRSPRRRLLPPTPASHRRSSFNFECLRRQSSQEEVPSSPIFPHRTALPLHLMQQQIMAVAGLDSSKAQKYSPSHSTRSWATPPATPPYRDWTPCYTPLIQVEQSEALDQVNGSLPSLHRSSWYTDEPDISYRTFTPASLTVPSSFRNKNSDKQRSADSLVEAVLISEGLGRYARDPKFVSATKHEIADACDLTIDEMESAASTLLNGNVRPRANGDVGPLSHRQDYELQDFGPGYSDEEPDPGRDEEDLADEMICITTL

outcome, inactive:
O=C(NNc1cc(N2CCCC2)nc(N2CCCC2)n1)c1ccc([N+](=O)[O-])cc1, O=C(c1cccc(Cl)c1)N1CCC(=O)N(C(COCc2ccccc2)Cc2ccccc2)CC1 (centres undefined), NC(=O)c1cc([N+](=O)[O-])ccc1NCc1cccnc1, O=C(CCCN1C(=O)CSc2ncccc21)N1CCN(Cc2ccccc2)CC1, CSCCC1(C(=O)O)NC(c2ccccc2O)C2C(=O)N(C(C)C)C(=O)C21 (centres undefined), Cc1cccc2sc(NNC(=O)c3ccc(S(=O)(=O)N4CCCC(C)C4)cc3)nc12 (centres undefined), COc1ccccc1N1CCN(C2CCC(C)CC2)CC1 (centres undefined), CCN1C(=O)c2cccc3c(S(=O)(=O)N(C)C)ccc1c23, COCCNC(=O)c1cc2c(=O)n3cccc(C)c3nc2n(Cc2ccncc2)c1=N, CCCCCCSc1cc(-c2nc3cc(C)ccn3c2NCCCC)ccc1OC, Fc1ccc(-c2nc3ccccn3c2NCc2ccc3c(c2)OCO3)cc1, CCCOc1c(Br)cc(C2C3=C(CCCC3=O)N(C)C3=C2C(=O)CCC3)cc1OC, O=C(O)C1=CC[C@@H](c2ccc(Cl)cc2)N(S(=O)(=O)c2ccc(Cl)cc2)[C@H]1c1ccc(F)cc1, CC(C)(C)c1csc(N/N=C/c2ccc(O)cc2)n1, CC(=O)c1sc(N/N=C\c2ccc(N(C)C)cc2)nc1C, CCCN1CCN(C(=O)c2ccc(CS(=O)c3ccc(Br)cc3)o2)CC1 (centres undefined), O=C(NS(=O)(=O)c1ccc(Cl)s1)c1ccccc1, Cc1oc(/N=C/c2ccc(F)cc2)c(C#N)c1C

FRET change, negative = inhibition, inactive:
CCN1/C(=C/c2sc(-c3ccccc3C)c[n+]2C)Sc2ccccc21 148% [at 8 µM]
